Laboratory results from publication PMC4552634, “A New Set of Chemical Starting Points with Plasmodium falciparum Transmission-Blocking Potential for Antimalarial Drug Discovery” (PLoS ONE, 2015).
Where two headings read alike, the source gives them in different places. Out of some 13,000 compounds screened, about 3,200 (25%) showed an effect of 50% or more. Some of the results follow.

System: P. falciparum stage V gametocytes
Design: BacTiter-Glo ATP luminescence viability of purified stage V gametocytes in 384-well plates, per cent inhibition versus DMSO
Conditions: 48 h, 5 µM, inhibitor

Row | SMILES | % Inhibition | % Inhibition (% Inhibition)
1 | Cc1cc(C2CCCCN2C)ccc1-c1ccc(C(=O)N2CCc3cc4c(cc32)C2(CCN(C)CC2)CO4)cc1 (stereo not drawn) [TCMDC-139081] | 76.58% | –
2 | c1ccc2[nH]c(-c3ccc(-c4ccc(CNCCc5ccncc5)cc4)s3)nc2c1 [TCMDC-132843] | -16.65% | –
3 | O=c1cnc2ccc(F)cc2n1CCN1CCC(NCc2cc(-c3ccccc3)cs2)CC1 [TCMDC-135134] | -21.73% | –
4 | CC(C)Oc1ccc2ccccc2c1CNCCCCCCNCc1c(OC(C)C)ccc2ccccc12 [TCMDC-137965] | 107.1% | –
5 | CC(Cc1ccc(-c2nc3ccccc3[nH]2)cc1)NCC(O)c1cccc(C(F)(F)F)c1 (stereo not drawn) [TCMDC-131524] | -16.53% | –
6 | COc1ccc2nc(C)cc(NN=Cc3ccccc3F)c2c1 [TCMDC-142083] | 38.04% | –
7 | COc1ccc(Cl)cc1S(=O)(=O)Nc1cccc(CCN2CCC(N3CCCCC3)CC2)c1 [TCMDC-134076] | 49.77% | –
8 | c1ccc(C2CCC(N3CCC(N4CCCC4)CC3)CC2)cc1 (stereo not drawn) [TCMDC-124349] | 3.112% | –
9 | CC(C)(C)OC(=O)NCc1ccc(Nc2nnc(-c3ccc(OCC(=O)NCc4ccc(C(C)(C)C)cc4)c([N+](=O)[O-])c3)o2)cc1 [TCMDC-134991] | 114.3% | –
10 | O=C(NCc1ccc(F)cc1)c1cnc(N2CCN(c3ccncc3)CC2)c(Cl)c1 [TCMDC-134627] | -0.3882% | –
11 | Cc1cccc2[nH]c(-c3cccc(-c4cccc(NC(=O)c5ccoc5)c4)c3)nc12 [TCMDC-136846] | 20.35% | –
12 | NC(N)=Nc1nc(-c2cccc(NC(=O)NCC(c3ccccc3)c3ccccc3)c2)cs1 [TCMDC-139555] | -30.72% | –
13 | c1csc(-c2ccc3c(c2)CC(NCc2c[nH]c4cnccc24)C3)c1 (stereo not drawn) [TCMDC-134833] | 42.25% | –
14 | CN(C(=O)c1ccccc1)C1c2cc(C#N)ccc2OC(C)(C)C1O (stereo not drawn) [TCMDC-131573] | -17.79% | –
15 | CS(=O)(=O)Nc1cccc(-c2cnc3[nH]cc(-c4ccc(C(=O)O)cc4)c3c2)c1 [TCMDC-136215] | -36.34% | –
16 | Cc1ccc(Nc2nccc(Nc3ccc4c(c3)nc(Nc3cc(C(C)(C)C)on3)n4C)n2)cc1S(C)(=O)=O [TCMDC-141889] | 96.33% | –
17 | COc1cc(C)nc2ccc(NC(=O)c3cc(C(F)(F)F)cc(C(F)(F)F)c3)cc12 [TCMDC-139381] | -62.94% | –
18 | COc1cccc(Nc2nc(C)cc(Nc3cccc(C#N)c3)n2)c1 [TCMDC-133448] | 4.259% | –
19 | COc1ccc(-c2nc(NC(=O)CS(=O)(=O)c3ccc(F)cc3)sc2C)cc1 [TCMDC-123523] | 53.6% | –
20 | c1ccc2c(c1)CN(Cc1cc3ccccc3[nH]1)CC1(CCN(Cc3c[nH]c4cnccc34)CC1)O2 [TCMDC-133376] | 66.92% | –
21 | Cc1cccc(NC(=S)NC2CCN(CCCCCNC(=O)/C=C/c3ccc(Cl)c(Cl)c3)CC2)c1 [TCMDC-139390] | -46.46% | –
22 | COc1ccc(-c2ccnc(-c3cccc(-c4ccccn4)n3)c2)cc1 [TCMDC-125008] | 155.4% | –

Row | SMILES | % Inhibition | % Inhibition (% Inhibition)
23 | c1ccc(CCNCc2ccc(-c3ccc(CNCc4ccc5c(c4)OCO5)cc3)nc2)cc1 [TCMDC-141648] | 21% | –
24 | Cc1cc(NCc2ccc(F)cc2)nc2cc(O)ccc12 [TCMDC-124412] | 9.894% | –
25 | Cc1cccn2c(=O)c3cc(C(=O)NCc4cccnc4)c(=N)n(CCc4ccccc4)c3nc12 [TCMDC-125663] | 86.68% | –
26 | NC(=Nc1nc(-c2ccccn2)cc2ccccc12)c1cccc(Cl)c1 [TCMDC-123745] | 62.24% | –
27 | CC(C)(C)c1ccc(NC(=O)c2ccc(CN3CCCN(Cc4ccc(F)cc4)CC3)cc2)cc1 [TCMDC-136435] | -15.47% | –
28 | N#CCCN1CCN(Cc2ccc(-c3cccc(-c4nc5ccc(F)cc5[nH]4)c3)cc2)CC1 [TCMDC-133845] | 7.403% | –
29 | COc1ccc(-c2cnc(N)c(-c3nc4ccc(Br)cc4[nH]3)c2)cc1 [TCMDC-133074] | -6.966% | –
30 | O=C(/C=C/c1cccc2ccccc12)NCCCCCN1CCC(c2c[nH]c3ccccc23)CC1 [TCMDC-139208] | 101.3% | –
31 | C=CCc1cc(Cc2cnc(N)nc2N)cc(CCC)c1OC [TCMDC-138039] | 23.16% | –
32 | N#Cc1ccc(-c2ccc(C(=O)NCCCCN3CCC(c4ccc5c(c4OCc4ccccn4)CCCC5)CC3)cc2)cc1 [TCMDC-138737] | 66.39% | –
33 | CCNCc1ccc(-c2cc3ncnc(Nc4ccc(OCc5cccc(F)c5)c(Cl)c4)c3s2)[nH]1 [TCMDC-135542] | -36.05% | –
34 | CN(C)CCN(C)Cc1ccc(-c2ccc3c(Nc4ccc(F)cc4Cl)ccnc3c2)o1 [TCMDC-138447] | 57.57% | –
35 | CSCCC(C(=O)O)N1C(=O)c2ccccc2C1=O (stereo not drawn) [TCMDC-125514] | -25.71% | –
36 | Cc1nnsc1C(=O)Nc1cccc(-c2ccc(-c3nc4cc(F)ccc4[nH]3)s2)c1 [TCMDC-137089] | 59.58% | –
37 | Cc1ccc(NC(=O)c2c(C)noc2-c2snnc2C)cc1 [TCMDC-125783] | 10.03% | –
38 | CN(C)CCOc1cc(NC(=O)Nc2ccc(Cl)cc2C(F)(F)F)ccc1I [TCMDC-139125] | -26.77% | –
39 | COc1ccc(C(=O)CCC(=O)N(Cc2ccc(-c3ccc(CNCCc4ccc(S(C)(=O)=O)cc4)cn3)cc2)C2CCN(Cc3ccccc3)CC2)cc1F [TCMDC-141516] | 12.43% | –
40 | COc1ccc(-c2cccc(NC(=O)c3ccc(C#N)cc3)c2)cc1CNC(C)C [TCMDC-132610] | 13.1% | –
41 | Cc1cc2nc(-c3ccc(C(=O)NCc4cccc(F)c4)cc3)[nH]c2cc1C [TCMDC-140432] | -28.29% | –
42 | O=C1CCCN1CCCNCc1ccc(-c2ccc(-c3nc4ccc(F)cc4[nH]3)s2)cc1 [TCMDC-132756] | -11.94% | –
43 | CCCCCCCCOc1ccc(N2C(N)=NC(N)=NC2(C)C)cc1 [TCMDC-137707] | -8.138% | –
44 | Cc1cnc(Nc2ccccc2)nc1N[C@@H](CCCN)C(=O)Nc1ccccc1 [TCMDC-134915] | 85.94% | –

Row | SMILES | % Inhibition | % Inhibition (% Inhibition)
45 | COc1cc(OC)cc(C(=O)N2CCOC(CCN3CCC(c4ccccc4)CC3)(c3ccc(Cl)c(Cl)c3)C2)c1 (stereo not drawn) [TCMDC-135348] | -85.08% | –
46 | CCOc1ccc2nccc([C@@H](O)[C@@H]3C[C@@H]4CCN3C[C@@H]4CC)c2c1 [TCMDC-125547] | – | -52.19%
47 | O=C(NC1CC1)c1cnc(N2CCCC(c3ccccc3)C2)c(Cl)c1 (stereo not drawn) [TCMDC-134608] | 7.948% | –
48 | O=C(NCc1ccc(F)cc1)c1cc(Br)cc(N2CCN(c3ccncc3)CC2)c1 [TCMDC-135150] | 12% | –
49 | CN(C)CCN(C)Cc1ccc(-c2cccc(NC(=O)c3ccc(Cl)cc3)c2)cc1 [TCMDC-132631] | 0.8563% | –
50 | CC(Nc1ccc2c(c1)CCC2)C(=O)Nc1cc(C(F)(F)F)ccc1N1CCOCC1 (stereo not drawn) [TCMDC-124858] | 33.49% | –
51 | COc1cccc(OC)c1OCCCON1C(N)=NC(N)=NC1(C)C [TCMDC-131731] | 5.866% | –
52 | Cc1cccc2nc(-c3ccc(-c4cccc(CNC5CCN(C)CC5)c4)s3)[nH]c12.O=C(O)C(F)(F)F [TCMDC-132736] | 105.5% | –
53 | CCC(C)C(COC(=O)c1cc(OC)c(OC)c(OC)c1)N(C)CCN(C)C(COC(=O)c1cc(OC)c(OC)c(OC)c1)C(C)CC (stereo not drawn) [TCMDC-131453] | 2.796% | –
54 | Cc1cccn2c(=O)c3cc(C(=O)NC(C)c4ccccc4)c(=N)n(CCN4CCOCC4)c3nc12 (stereo not drawn) [TCMDC-125137] | 27.67% | –
55 | CCNc1cc(C(=O)N[C@@H](Cc2ccccc2)[C@H](O)CNC2(C(C)C)CCC2)cc(N2CCCCS2(=O)=O)c1 [TCMDC-135375] | 21.07% | –
56 | CCc1c(CCNCCCCCCNCCc2ccccc2)ccc(OC)c1OC [TCMDC-132063] | 92.32% | –
57 | Oc1cc(Nc2ccnc3cc(-c4cccc(CN5CCCCC5)c4)ccc23)c(F)cc1Cl [TCMDC-138433] | 38.27% | –
58 | CC(C)CCNc1nc(NCCCc2ccccc2)c2cc(O)ccc2n1 [TCMDC-138381] | 95.75% | –
59 | CC(Cc1ccc(C2=CCNCC2)cc1)NCC(O)c1cccc(C(F)(F)F)c1 (stereo not drawn) [TCMDC-131537] | 95.16% | –
60 | Cc1cc(OCc2ccccc2)c(OCc2ccccc2)cc1C(O)CN(C)Cc1ccccc1 (stereo not drawn) [TCMDC-131246] | 18.13% | –
61 | C=C[C@H]1CN(CCCCCCC)CC[C@H]1C[C@@H](Cc1ccnc2ccc(OC)cc12)OC(=O)[C@](OC)(c1ccccc1)C(F)(F)F [TCMDC-139560] | 78.38% | –
62 | CC(=O)c1ccc(NC(=O)Nc2ccc(N(C)c3ccnc(NC4CC4)n3)cc2)cc1 [TCMDC-138767] | 82.68% | –
63 | Cc1cc(C(=O)Nc2nc(-c3ccccn3)nc3ccsc23)no1 [TCMDC-135243] | 58.63% | –
64 | Cc1cccnc1CNc1nccc2c(C)c(C)[nH]c12 [TCMDC-134148] | -85.57% | –
65 | COc1ccc(C2=CCN(c3ccc(Cl)c(Cl)c3)C2=O)cc1OCCN1CCCCC1 [TCMDC-138795] | 24.05% | –
66 | COc1ccc(Br)cc1/C=C/C(=O)Nc1cccc(C2CCN(C)CC2)c1 [TCMDC-133709] | 17.69% | –
